# Assay results published in the supplement of paper PMC10849652.
# The full data set covers some 7,900 targets. This sample favours those with a hit. About 0.6% of all pairs of compound and target were hits. A number with no mark means an inactive call.
# Experiments:
# Experiment in all cases: log2 fold change, soluble protein after heating vs DMSO (PISA); higher = thermal stabilisation; K562 cells, 10 uM, 30 min; active = over 0.2 and 3.5 SD of the protein, either way, in both replicates (recomputed)
# [1] = compound: CS(=O)(=O)c1ccc(-c2cnc(N)c(C(=O)Nc3ccccc3)n2)cc1
# Summary of the method: (§1)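 K562 cells at 2×10^6 cells/mL were given 10 μM compound for 30 min. Aliquots then went through 3 min of heating across 48°C-58°C, were pooled, and were extracted in PBS with 0.5% NP-40 at 4°C, and the supernatant after 21,000xg for 90 min was quantified by TMTpro 16plex LC-MS/MS with channel sums equalised. Thermal stability relative to control samples, from duplicates, is given as log2 fold change.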
# crizotinib = compound: C[C@@H](Oc1cc(-c2cnn(C3CCNCC3)c2)cnc1N)c1c(Cl)ccc(F)c1Cl [crizotinib]
# Summary of the method: as §1
# [2] = compound: C[C@@H]1COCCN1C2=NC(=NC(=C2)C3(CC3)S(=O)(=O)C)C4=C5C=CNC5=CC=C4
# Summary of the method: as §1
# [3] = compound: C[C@H](C1=CC=C(C=C1)C(=O)NC2=C3C=CNC3=NC=C2)N
# Summary of the method: as §1
# duvelisib = compound: C[C@H](Nc1ncnc2nc[nH]c12)c1cc2cccc(Cl)c2c(=O)n1-c1ccccc1 [duvelisib]
# Summary of the method: as §1
# gandotinib = compound: Cc1cc(Nc2cc(CN3CCOCC3)c3nc(C)c(Cc4ccc(Cl)cc4F)n3n2)n[nH]1 [gandotinib]
# Summary of the method: as §1
# tozasertib = compound: Cc1cc(Nc2cc(N3CCN(C)CC3)nc(Sc3ccc(NC(=O)C4CC4)cc3)n2)n[nH]1 [tozasertib]
# Summary of the method: as §1
# [4] = compound: Cc1cc(SCc2sc(-c3ccc(C(F)(F)F)cc3)nc2C)ccc1OCC(=O)O
# Summary of the method: as §1
# doramapimod = compound: Cc1ccc(-n2nc(C(C)(C)C)cc2NC(=O)Nc2ccc(OCCN3CCOCC3)c3ccccc23)cc1 [doramapimod]
# Summary of the method: as §1
# ispinesib = compound: Cc1ccc(C(=O)N(CCCN)[C@@H](c2nc3cc(Cl)ccc3c(=O)n2Cc2ccccc2)C(C)C)cc1 [ispinesib]
# Summary of the method: as §1
# bafetinib = compound: Cc1ccc(NC(=O)c2ccc(CN3CC[C@H](N(C)C)C3)c(C(F)(F)F)c2)cc1Nc1nccc(-c2cncnc2)n1 [bafetinib]
# Summary of the method: as §1
# [5] = compound: Cc1cccc(CC(=O)N2CCc3c2ccc(-c2cn(C)c4ncnc(N)c24)c3F)n1
# Summary of the method: as §1
# nilotinib = compound: Cc1cn(-c2cc(NC(=O)c3ccc(C)c(Nc4nccc(-c5cccnc5)n4)c3)cc(C(F)(F)F)c2)cn1 [nilotinib]
# Summary of the method: as §1
# [6] = compound: Cc1nc(Nc2n[nH]c3c2CN(C(=O)N[C@H](CN(C)C)c2ccccc2)C3(C)C)c2sccc2n1
# Summary of the method: as §1
# dasatinib = compound: Cc1nc(Nc2ncc(C(=O)Nc3c(C)cccc3Cl)s2)cc(N2CCN(CCO)CC2)n1 [dasatinib]
# Summary of the method: as §1
# [7] = compound: Cc1ncc(-c2ccnc(Nc3ccc(S(C)(=O)=O)cc3)n2)n1C(C)C
# Summary of the method: as §1
# [8] = compound: Cn1cc(-c2ccc3c(c2)CCN3C(=O)Cc2cccc(C(F)(F)F)c2)c2c(N)ncnc21
# Summary of the method: as §1
# [9] = compound: Cn1cc(-c2ccc3nnc(C(F)(F)c4ccc5ncccc5c4)n3n2)cn1
# Summary of the method: as §1
# tipifarnib = compound: Cn1cncc1[C@@](N)(c1ccc(Cl)cc1)c1ccc2c(c1)c(-c1cccc(Cl)c1)cc(=O)n2C [tipifarnib]
# Summary of the method: as §1
# mubritinib = compound: FC(F)(F)c1ccc(/C=C/c2nc(COc3ccc(CCCCn4ccnn4)cc3)co2)cc1 [mubritinib]
# Summary of the method: as §1
# Sequence of UniProt Q13356 (Q13356 whole entry, looked up): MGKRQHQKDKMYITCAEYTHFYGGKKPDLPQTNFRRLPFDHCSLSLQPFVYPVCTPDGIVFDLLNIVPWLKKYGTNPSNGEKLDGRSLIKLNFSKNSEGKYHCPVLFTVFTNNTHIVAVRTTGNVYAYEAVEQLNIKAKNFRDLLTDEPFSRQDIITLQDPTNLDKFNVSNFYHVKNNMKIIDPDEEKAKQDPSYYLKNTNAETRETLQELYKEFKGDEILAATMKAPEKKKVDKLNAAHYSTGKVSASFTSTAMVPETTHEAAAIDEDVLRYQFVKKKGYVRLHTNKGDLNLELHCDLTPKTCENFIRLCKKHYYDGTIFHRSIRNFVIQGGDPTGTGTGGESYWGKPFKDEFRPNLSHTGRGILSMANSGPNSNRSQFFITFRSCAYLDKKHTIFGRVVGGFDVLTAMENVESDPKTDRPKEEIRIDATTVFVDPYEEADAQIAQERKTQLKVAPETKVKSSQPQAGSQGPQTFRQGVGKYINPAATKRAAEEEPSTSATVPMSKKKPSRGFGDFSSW
# Sequence of UniProt O60925 (O60925 whole entry, looked up): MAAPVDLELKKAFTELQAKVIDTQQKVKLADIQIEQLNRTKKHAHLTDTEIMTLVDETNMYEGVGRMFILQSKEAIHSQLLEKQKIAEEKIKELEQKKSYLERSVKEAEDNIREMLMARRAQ
# Sequence of UniProt P50336 (P50336 whole entry, looked up): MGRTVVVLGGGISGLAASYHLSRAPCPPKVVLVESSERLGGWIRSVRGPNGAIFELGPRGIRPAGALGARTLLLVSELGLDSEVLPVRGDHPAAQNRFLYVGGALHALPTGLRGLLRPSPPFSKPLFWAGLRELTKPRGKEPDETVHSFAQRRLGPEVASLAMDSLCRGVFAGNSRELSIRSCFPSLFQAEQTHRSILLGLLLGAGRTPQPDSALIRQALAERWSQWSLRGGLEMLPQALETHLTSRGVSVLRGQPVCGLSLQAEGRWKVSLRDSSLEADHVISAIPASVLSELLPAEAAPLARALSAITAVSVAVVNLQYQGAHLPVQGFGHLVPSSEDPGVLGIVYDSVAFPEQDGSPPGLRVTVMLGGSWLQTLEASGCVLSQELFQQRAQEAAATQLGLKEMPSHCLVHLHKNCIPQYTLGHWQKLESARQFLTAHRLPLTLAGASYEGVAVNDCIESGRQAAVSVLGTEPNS
# Sequence of UniProt P43686 (P43686 whole entry, looked up): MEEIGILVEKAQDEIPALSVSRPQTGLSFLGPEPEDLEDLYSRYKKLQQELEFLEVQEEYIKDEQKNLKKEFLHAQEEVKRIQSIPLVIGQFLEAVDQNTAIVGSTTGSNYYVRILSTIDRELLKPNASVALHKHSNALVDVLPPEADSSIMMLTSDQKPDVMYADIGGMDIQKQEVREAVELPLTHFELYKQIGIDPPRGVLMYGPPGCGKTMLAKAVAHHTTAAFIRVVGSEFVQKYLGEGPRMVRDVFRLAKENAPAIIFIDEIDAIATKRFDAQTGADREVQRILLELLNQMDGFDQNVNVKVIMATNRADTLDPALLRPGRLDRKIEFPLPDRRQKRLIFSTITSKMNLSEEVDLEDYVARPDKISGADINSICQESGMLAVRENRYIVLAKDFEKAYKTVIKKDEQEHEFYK
# Sequence of UniProt Q9Y2I7 (Q9Y2I7 whole entry, looked up): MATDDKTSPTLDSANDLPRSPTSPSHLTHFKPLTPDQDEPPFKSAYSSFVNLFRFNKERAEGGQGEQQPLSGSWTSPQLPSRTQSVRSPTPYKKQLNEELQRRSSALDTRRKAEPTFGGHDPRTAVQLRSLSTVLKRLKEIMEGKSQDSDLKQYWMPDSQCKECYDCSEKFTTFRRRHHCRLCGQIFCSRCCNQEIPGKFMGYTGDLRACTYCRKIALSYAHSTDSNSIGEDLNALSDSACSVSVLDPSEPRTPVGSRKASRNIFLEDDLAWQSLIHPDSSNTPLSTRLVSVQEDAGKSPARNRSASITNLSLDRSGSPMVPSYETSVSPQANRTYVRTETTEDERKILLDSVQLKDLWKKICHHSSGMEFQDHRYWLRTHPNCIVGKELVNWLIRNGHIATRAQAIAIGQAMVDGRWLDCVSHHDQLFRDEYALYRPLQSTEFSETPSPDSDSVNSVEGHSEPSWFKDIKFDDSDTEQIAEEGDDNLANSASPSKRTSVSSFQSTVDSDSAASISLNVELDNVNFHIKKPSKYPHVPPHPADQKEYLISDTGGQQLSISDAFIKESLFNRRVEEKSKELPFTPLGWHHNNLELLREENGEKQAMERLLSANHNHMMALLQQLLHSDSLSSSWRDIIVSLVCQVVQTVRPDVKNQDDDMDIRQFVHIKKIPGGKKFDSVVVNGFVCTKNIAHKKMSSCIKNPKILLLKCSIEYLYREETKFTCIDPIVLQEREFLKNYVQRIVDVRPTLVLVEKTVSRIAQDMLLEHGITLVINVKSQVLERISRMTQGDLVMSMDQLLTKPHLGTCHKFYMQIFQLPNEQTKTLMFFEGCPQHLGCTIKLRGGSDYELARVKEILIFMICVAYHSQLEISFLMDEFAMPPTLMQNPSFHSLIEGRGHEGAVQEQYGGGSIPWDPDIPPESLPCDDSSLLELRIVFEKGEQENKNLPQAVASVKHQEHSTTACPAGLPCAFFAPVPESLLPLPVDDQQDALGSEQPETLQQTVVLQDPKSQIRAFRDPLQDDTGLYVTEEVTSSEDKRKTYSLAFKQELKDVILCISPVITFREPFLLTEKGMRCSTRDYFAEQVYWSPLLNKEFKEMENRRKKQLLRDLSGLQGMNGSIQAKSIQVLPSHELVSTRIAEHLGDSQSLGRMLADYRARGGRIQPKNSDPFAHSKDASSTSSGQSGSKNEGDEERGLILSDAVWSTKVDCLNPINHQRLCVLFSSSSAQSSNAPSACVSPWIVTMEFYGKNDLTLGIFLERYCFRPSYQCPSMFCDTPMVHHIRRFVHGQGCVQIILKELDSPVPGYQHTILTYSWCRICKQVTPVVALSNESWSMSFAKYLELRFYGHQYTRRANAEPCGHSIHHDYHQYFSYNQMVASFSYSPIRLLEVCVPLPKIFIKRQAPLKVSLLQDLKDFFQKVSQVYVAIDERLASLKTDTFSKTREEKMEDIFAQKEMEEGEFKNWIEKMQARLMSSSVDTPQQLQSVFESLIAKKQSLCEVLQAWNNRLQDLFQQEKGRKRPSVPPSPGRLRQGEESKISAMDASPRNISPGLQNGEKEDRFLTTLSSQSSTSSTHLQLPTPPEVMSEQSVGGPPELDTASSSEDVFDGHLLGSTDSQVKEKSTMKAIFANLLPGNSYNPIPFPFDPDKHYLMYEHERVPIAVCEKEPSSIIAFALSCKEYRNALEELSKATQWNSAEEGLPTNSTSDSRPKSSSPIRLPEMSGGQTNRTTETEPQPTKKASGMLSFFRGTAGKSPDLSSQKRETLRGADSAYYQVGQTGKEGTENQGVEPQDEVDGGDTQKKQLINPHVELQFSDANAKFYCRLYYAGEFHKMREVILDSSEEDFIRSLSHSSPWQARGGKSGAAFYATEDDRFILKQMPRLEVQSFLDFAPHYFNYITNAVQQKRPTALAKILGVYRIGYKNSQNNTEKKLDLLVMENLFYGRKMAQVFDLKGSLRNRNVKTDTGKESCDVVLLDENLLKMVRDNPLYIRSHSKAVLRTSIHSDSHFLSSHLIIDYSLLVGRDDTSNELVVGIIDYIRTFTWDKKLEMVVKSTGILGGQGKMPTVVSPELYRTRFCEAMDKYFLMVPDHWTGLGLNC
# Sequence of UniProt Q8N8N7 (Q8N8N7 whole entry, looked up): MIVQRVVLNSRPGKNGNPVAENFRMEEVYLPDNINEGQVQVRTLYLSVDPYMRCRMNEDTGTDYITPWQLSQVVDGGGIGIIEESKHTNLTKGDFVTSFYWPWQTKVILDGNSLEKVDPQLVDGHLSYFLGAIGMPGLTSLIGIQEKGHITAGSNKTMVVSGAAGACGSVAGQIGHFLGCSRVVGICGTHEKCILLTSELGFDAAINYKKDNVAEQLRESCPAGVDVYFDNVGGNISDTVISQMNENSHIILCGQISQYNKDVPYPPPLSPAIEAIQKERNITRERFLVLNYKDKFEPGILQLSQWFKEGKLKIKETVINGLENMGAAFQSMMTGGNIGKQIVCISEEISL
# Sequence of UniProt Q15366 (Q15366 whole entry, looked up): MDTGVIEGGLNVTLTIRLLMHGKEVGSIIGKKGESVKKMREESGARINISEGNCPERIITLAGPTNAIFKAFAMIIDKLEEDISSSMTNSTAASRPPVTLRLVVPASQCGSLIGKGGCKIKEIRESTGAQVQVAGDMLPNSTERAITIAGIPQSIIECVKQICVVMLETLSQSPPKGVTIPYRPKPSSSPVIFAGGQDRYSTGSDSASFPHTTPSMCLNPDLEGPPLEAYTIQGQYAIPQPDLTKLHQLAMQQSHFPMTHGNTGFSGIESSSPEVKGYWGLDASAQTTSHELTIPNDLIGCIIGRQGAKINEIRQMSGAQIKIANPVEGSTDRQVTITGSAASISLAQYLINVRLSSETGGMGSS
# Sequence of UniProt P28070 (P28070 whole entry, looked up): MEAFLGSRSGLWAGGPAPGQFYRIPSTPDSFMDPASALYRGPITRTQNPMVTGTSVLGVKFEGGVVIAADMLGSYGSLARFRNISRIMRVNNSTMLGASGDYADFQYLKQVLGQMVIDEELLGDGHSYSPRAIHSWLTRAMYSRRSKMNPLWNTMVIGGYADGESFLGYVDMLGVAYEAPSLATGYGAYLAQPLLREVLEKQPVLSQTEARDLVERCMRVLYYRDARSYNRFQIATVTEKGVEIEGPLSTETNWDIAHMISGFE
# Sequence of UniProt Q92968 (Q92968 whole entry, looked up): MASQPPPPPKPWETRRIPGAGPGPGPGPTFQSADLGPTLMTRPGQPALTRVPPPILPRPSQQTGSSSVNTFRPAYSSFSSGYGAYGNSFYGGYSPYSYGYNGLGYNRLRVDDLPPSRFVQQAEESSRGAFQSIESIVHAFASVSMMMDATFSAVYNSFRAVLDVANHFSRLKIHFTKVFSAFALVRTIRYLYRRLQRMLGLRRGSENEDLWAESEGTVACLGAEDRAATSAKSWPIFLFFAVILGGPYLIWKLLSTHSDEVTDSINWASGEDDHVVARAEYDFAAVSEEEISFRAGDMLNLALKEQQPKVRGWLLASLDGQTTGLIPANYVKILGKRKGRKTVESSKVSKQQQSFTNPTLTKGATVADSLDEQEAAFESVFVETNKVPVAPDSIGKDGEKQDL
Target,log2 fold change [1],log2 fold change (crizotinib),log2 fold change [2],log2 fold change [3],log2 fold change (duvelisib),log2 fold change (gandotinib),log2 fold change (tozasertib),log2 fold change [4],log2 fold change (doramapimod),log2 fold change (ispinesib),log2 fold change (bafetinib),log2 fold change [5],log2 fold change (nilotinib),log2 fold change [6],log2 fold change (dasatinib),log2 fold change [7],log2 fold change [8],log2 fold change [9],log2 fold change (tipifarnib),log2 fold change (mubritinib)
PRPF31 (UniProt Q8WWY3),0.041,0.013,0.181,0.137,0.133,-0.044,0.08,0.159,0.069,-0.029,-0.012,0.01,-0.037,-0.572 (active),-0.274,-0.387,0.055,0.053,-0.031,-0.014
PEX13 (UniProt Q92968),-0.005,-0.146,0.034,-0.047,0.078,-0.143,-0.163,-0.016,0.056,-0.026,-0.159,0.106,-0.046,0,0.014,0.035,-0.071,-0.075,-0.027,0.042
PPM1G (UniProt O15355),0.114,-0.028,0.045,-0.083,0.044,-0.026,0.081,0.171,-0.008,-0.055,0.001,0.048,-0.041,-0.05,-0.097,0,0.096,0.117,-0.133,0.105
PFDN1 (UniProt O60925),0.018,0.069,0.264,-0.115,0.175,0.029,0.072,0.081,0.018,0.277,0.038,-0.041,0.012,0.026,0.076,-0.023,0.153,0.328,-0.061,0.039
PRKACB isoform 2 (UniProt P22694),-0.009,-0.145,0.033,-0.039,0.009,-0.091,-0.02,0.047,0.028,-0.043,-0.06,0.04,-0.021,0.647 (active),-0.021,-0.037,-0.013,-0.004,-0.144,0.051
PSMC4 (UniProt P43686),0,0.007,-0.056,0.06,-0.076,-0.011,0.04,0.001,0.02,-0.02,0.087,0,-0.013,0.05,0.052,-0.019,-0.128,-0.037,0.117,-0.012
PUF60 (UniProt Q9UHX1),-0.012,0.031,0.025,-0.199,0.01,-0.09,0.081,0.056,-0.041,0.039,0.077,-0.04,-0.022,-0.703 (active),-0.085,-0.001,0.008,-0.046,-0.034,0.024
PRKCA (UniProt P17252),-0.023,-0.081,0.044,-0.041,0.158,-0.227,-0.052,0.232,0.01,-0.112,-0.043,-0.066,-0.011,-0.173,-0.233,-0.005,0.082,-0.022,-0.026,0.054
PPP1CA (UniProt P62136),0.042,0.042,0.013,-0.069,0.048,0.026,0.034,-0.045,-0.003,0.083,-0.053,-0.001,-0.002,-0.006,0.008,-0.011,0.018,0.065,0.023,0.065
PSMB4 (UniProt P28070),0.014,0.03,-0.09,0.064,-0.04,0.08,-0.002,-0.018,0.021,0.015,0.051,-0.052,0,0.063,0.076,-0.015,-0.03,0.014,0.047,0.009
PPOX (UniProt P50336),0.173,-0.197,0.128,-0.077,0.304,0.427,0.019,0.091,0.378,0.02,-0.031,-0.013,0.494,0.027,0.208,-0.015,0.192,0.086,0.08,0
PPIL2 (UniProt Q13356),0.029,0.027,0.061,-0.012,0.121,-0.081,0.039,0.131,-0.079,0.037,-0.008,0.032,-0.056,-0.086,-0.127,0.068,0.03,0.046,-0.142,0.011
PCBP2 isoform 3 (UniProt Q15366),-0.036,-0.018,0.06,-0.031,-0.006,-0.065,0.056,0.072,-0.008,0.005,0.037,0.083,-0.095,-0.156,-0.132,-0.058,0.007,0.018,-0.08,0.004
PIKFYVE (UniProt Q9Y2I7),-0.016,-0.068,0.096,0.073,0.005,-0.062,-0.005,0.091,0.023,-0.061,-0.031,0.153,-0.015,0.045,-0.061,-0.092,0.005,0.031,0.108,0.017
PCGF2 (UniProt P35227),0.041,0.01,0.075,0.087,0.124,0.121,0.015,0.15,-0.089,0.021,0.015,-0.035,-0.097,-0.235,-0.127,0.028,0.004,0.081,0.001,-0.001
PTGR2 (UniProt Q8N8N7),0.097,-0.075,0.045,0.112,0.049,0.192,0,-0.185,0.223,0.013,0.084,-0.151,0.003,-0.215,-0.025,0.07,0.112,0.485 (active),0.184,-0.066
